Screening results: PubChem BioAssay, several laboratories
Compounds with a hit are over-represented: about 2.8% of the library has one in this group of screens.
HIF-2a inh: HIF-2a inhibition | 786-0 RCC cells HIF-2a reporter, luciferase luminescence, overnight | inhibition, % at 18.8 µM | AID 624352 | hit rate 0.72% among 360,000;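 active means inhibition of the luminescence signal of 40% or more relative to plate controls, in a single-dose primary screen at 18.75 µM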
KKLEB tox: counter-screen for CF NF-kB inhibitors: cytotoxicity; KKLEB CF airway cells viability, ATPlite luminescence, overnight; active compounds read low; cells stimulated with P. aeruginosa culture filtrate; activity change (cytotoxicity), % at 5 µM; hit rate 0.36% among 360,000; AID 602141;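 active means corrected activity change at or below -50% at 5 µM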
TRPM1 prom inh: MITF TRPM1 promoter inhibition in SK-MEL-5 cells; AID 488899; inhibition, % at 12.5 µM; SK-MEL-5 TRPM1 promoter luciferase, 24 h; hit rate 0.83% among 330,000;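 active means mean inhibition across replicates of 60% or more, whatever share of single replicates reaches that level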
CF NFkB inh: cystic fibrosis NF-kB activation inhibition; KKLEB NF-kB-GFP reporter, PAF-induced, GFP fluorescence overnight; inhibition, % at 5 µM; hit rate 0.86% among 360,000; AID 588850;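 active means at least 50% inhibition at 5 µM, scaled per plate between neutral and stimulator controls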;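 further: PAF is a Pseudomonas aeruginosa culture filtrate used as stimulus; plate controls were PAF-stimulated DMSO wells for no effect and unstimulated DMSO wells for full effect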
Peg3 prom inh: inhibitors of Peg3 promoter. HeLa PEG-Prom luciferase reporter, luminescence, overnight. inhibition, % at 20 µM. hit rate 1.7% among 360,000;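 active means inhibition of at least 50% at 20 µM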
Shn3 inh set2: reduces Shn3 3'UTR luciferase signal in osteoblasts; Clone20 osteoblast Shn3 3'UTR firefly luciferase, 24 h; inhibition, % at 12.5 µM; hit rate 0.52% among 360,000;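 active means mean inhibition of at least 75% with every replicate also reaching 75%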;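 further: 0% = median of neutral control wells and 100% = pilot-screen positive control compound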
An asterisk follows results filed as active; · = no result given.

SMILES	HIF-2a inh	KKLEB tox	TRPM1 prom inh	CF NFkB inh	Peg3 prom inh	Shn3 inh set2
Cc1cccc(NC(=O)c2cc3c(=O)n4ccccc4nc3n(CC(C)C)c2=N)c1	-3	-30	22	-1	54*	1
CN1C=C/C(=C\c2cc[n+](C)c3ccccc23)c2ccccc21	-13	-29	77*	56*	11	69
CCCCN(C(=O)Cc1ccc2c(c1)OCCO2)c1c(N)n(CCC)c(=O)[nH]c1=O	13	2	·	2	0	17
CCOC(=O)C1=C(COC(=O)c2ccc([N+](=O)[O-])s2)NC(=O)NC1C (configuration not stated)	-10	16	62*	3	-7	8
O=C(c1ccc(F)cc1)C(CN1CCOCC1)c1ccccc1 (configuration not stated)	30	-68*	90*	90*	105*	94*
COc1cc2c(cc1OC)C(C)N(S(=O)(=O)c1ccc(Cl)nc1)CC2 (configuration not stated)	13	1	4	4	13	9
Cc1ccc(CNC(=O)C2CCCN(c3nc4ccsc4c(=O)s3)C2)cc1 (configuration not stated)	14	2	16	-11	11	7
Cc1cc(C)nc(Nc2nc(C(N)Cc3ccc(C(F)(F)F)cc3)cs2)n1 (configuration not stated)	13	-2	·	-5	102*	28
CC1(C)c2[nH]c3ccccc3c2C[C@@H]2C(=O)N(Cc3ccc(F)cc3)C(=O)N21	4	-12	4	6	62*	27
COc1ccc(-c2csc(NC(C)=O)n2)cc1OC	-39	-12	-22	-1	-15	6
CCOC(=O)Cn1c(=NC(=O)C2COc3ccccc3O2)sc2cc(S(N)(=O)=O)ccc21 (configuration not stated)	19	4	-10	2	3	-1
O=C(Nc1cccc(-c2cccc(Cl)c2)c1)C1CCN(Cc2ccccn2)CC1	19	-8	-5	10	35	-9
CCN(CC)CCNc1ccc(CO)c2oc3ccccc3c(=O)c12	40*	-6	·	-37	7	-4
O=C(Nc1cccc(O)c1)C(Cc1ccccc1)N1C(=O)c2cccc3cccc(c23)C1=O (configuration not stated)	23	-22	-6	24	66*	-5
CC(C)c1ccc(NC2CCCN(C(=O)CCc3cnn(C)c3)C2)cc1 (configuration not stated)	0	3	-2	23	12	1
C=CC(C)(C)c1c2occc2c(O)c2ccc(=O)oc12	-13	-19	·	5	13	-5
Cc1ccc(S(=O)(=O)N2CCN(CC(=O)N/N=C\c3ccc(Cl)c([N+](=O)[O-])c3)CC2)cc1	25	-2	-4	-11	69*	0
CCN(CC)c1ccc(/C=C/c2cccc[n+]2C)c(OC)c1	-4	-14	68*	-110	48	89*
COc1cc(/C=C2/CCCC(C(=O)C(F)(F)F)=C2O)ccc1O	-2	-4	9	19	-31	-30
O=C(CSc1ccc(Cl)cc1)Nc1cccc(-c2nc3ccccc3[nH]2)c1	3	-9	1	-43	51*	-8
COc1ccc(-c2nc(-c3ccc(NC(=O)c4ccc(Br)o4)cc3)no2)cc1OC	-166	-6	3	-4	54*	17
O=C1c2ccccc2C(=O)c2c1ncn2-c1ccccc1	-19	5	61*	-25	-2	16
COc1ccc(OC)c(S(=O)(=O)N2CCN(c3ccccc3)CC2)c1	9	13	-3	-12	17	6
O=C(COc1ccc2c3c(c(=O)oc2c1)CCCC3)N1C[C@H]2C[C@@H](C1)c1cccc(=O)n1C2	9	8	-6	-22	2	9
COc1cccc(NC(=O)N2CCN(c3nc(-c4cccc(OC)c4)cs3)CC2)c1	-29	7	17	-9	51*	32
SMILES	HIF-2a inh	KKLEB tox	TRPM1 prom inh	CF NFkB inh	Peg3 prom inh	Shn3 inh set2
Cc1nonc1NC(=O)CSc1nc2ccccc2o1	6	-4	-3	-4	1	-21
COc1cc(OC)c(C(=O)OCC(=O)Nc2nnc(-c3ccccc3)o2)cc1OC	1	-6	-6	-11	-9	6
COc1ccc(C(=O)N[C@H](C(=O)NCc2cccs2)C(C)C)cc1	7	6	-2	-7	2	8
CCN(CC)S(=O)(=O)c1ccc(C)c(NC(=S)N2CCN(C/C=C/c3ccccc3)CC2)c1	8	1	52	4	24	88*
O=S(=O)(c1cc(F)ccc1F)N1CCC2(CC1)OCCO2	19	5	-1	22	-10	8
COc1cc(NC(=O)c2ccc(-c3cccc([N+](=O)[O-])c3)o2)ccc1NC(=O)C(C)C	-2	7	-4	-72	78*	9
COC(=O)C(Cc1ccccc1)NC(=O)c1ccc(NS(=O)(=O)c2ccc3[nH]c(=O)[nH]c3c2)cc1 (configuration not stated)	4	4	-2	-12	7	-7
NS(=O)(=O)OCCCc1ccc(C(F)(F)F)cc1	-39	-2	-6	-4	-18	-36
COc1ccc2nc(SCC(=O)Nc3nccs3)[nH]c2c1	-50	18	-22	-42	-31	-6
CSCCC(NC(=O)c1ccccc1Cl)C(=O)NC1CCN(Cc2ccccc2)CC1 (configuration not stated)	-2	10	-3	-13	2	-3
CCN(CC)CCC(=O)Nc1cccc2c1C(=O)c1ccccc1C2=O	34	-1	71*	-122	107*	-19
COc1ccc(-n2sc3ccccc3c2=O)cc1	-65	-11	·	63*	-138	23
O=[N+]([O-])c1ccc(/C=N/n2c(CO)nc3ccccc32)s1	11	-8	72*	22	45	-14
COc1ccccc1NC(=O)C(C)OC(=O)C1CCN(S(=O)(=O)c2ccc(C)c(C)c2)CC1 (configuration not stated)	5	-1	-8	-7	7	-8
O=c1oc2ccccc2cc1-c1nc2ccccc2o1	-165	9	-45	-14	-182	-72
C[C@H](O)[C@@H]1C(=O)N2CCc3ccc(-c4ccccc4)cc3[C@@H]2C[C@@H]1N(C)C(=O)c1ccc(C#N)cc1	7	7	6	-6	-3	0
CC(C)Cn1c(SC(C)C(=O)Nc2ccc3c(c2)OCCO3)nc2ccccc2c1=O (configuration not stated)	1	17	10	3	20	10
O=C(/C(N=Nc1cccc([N+](=O)[O-])c1)=C(/O)c1ccc(Br)cc1)C(F)(F)F	-161	-58*	·	51*	-29	61
COCCN1CCN(C(=O)c2cc(COc3cncc(Cl)c3)on2)CC1	12	-22	7	32	5	-1
Nc1nnc2cc(Cl)ccc2n1	3	-1	3	17	-19	2
COc1cc(C2c3cc4c(cc3C(OC3OC5COC(c6cccs6)OC5C(O)C3O)C3COC(=O)C23)OCO4)cc(OC)c1O (configuration not stated)	7	10	76*	33	21	94*
